Only some compounds are listed: those with a hit (about 1.3% of all), similar ones and a draw of the others.
GC-B act – GC-B (human) receptor activation; hit rate 0.11% among 370,000; activation, % at 10 µM; P20594; HEK293-GC-B cells, CNP EC30, cGMP TR-FRET; 0% at EC30 CNP, 100% saturating CNP;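 active = activation at 10 µM reaching about 35% in either raw or pattern-adjusted values, limit read from the data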
ADAM10 inh – inhibits human ADAM10; recombinant ADAM10, EDANS/DABCYL FRET peptide cleavage, 3 h; hit rate 0.62% among 370,000; inhibition, % at 7 µM; O14672;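 active = inhibition above a per-campaign cutoff equal to the mean of compounds falling between control-based bounds plus 3 SD, cut at about 20% in these data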
ADAM17 inh – inhibitors of human ADAM17 | P78536 | recombinant ADAM17, EDANS/DABCYL FRET peptide cleavage | inhibition, % at 6.95 µM | hit rate 0.83% among 370,000;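 active = inhibition above the mean of compounds lying between control limits plus 3 SD, set per campaign, cut at about 8.5% in these data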
NPR1 activator – GC-A (human) enzyme activation; activation, % at 10 µM; HEK293 GC-A cells, cGMP TR-FRET, EC30 ANP; 0% at EC30 ANP, 100% saturating ANP; P16066; AID 1671463; hit rate 0.14% among 370,000; in the data active = activation above about 40%
ADAM10 counter – ADAM10 inhibition, counter-screen for ADAM17 exosite hits | hit rate 47% among 2,900 | AID 743256 | recombinant ADAM10, EDANS/DABCYL FRET peptide cleavage, 3 h | shares compounds with ADAM17 inh | inhibition, % at 6.95 µM;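 active = mean inhibition over the triplicate runs exceeds the activity threshold set in the earlier primary screen, cut at about 20% in these data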
ADAM17 confirm – human ADAM17 inhibition, confirmation | shares compounds with ADAM17 inh | recombinant ADAM17, EDANS/DABCYL QFRET peptide cleavage | inhibition, % at 6.95 µM | hit rate 65% among 2,900 | AID 743257;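 active = mean inhibition across replicates above the hit cutoff set in the primary screen, cut at about 8.5% in these data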
Each line names hits and unclear results; the compound was inactive in the other large screens (follow-up assays come after a bar, where shown).

Cc1ccc(OCCC(=O)OCC(=O)NC(=O)NC2CCCCC2)cc1	ADAM17 inh 9.0 | ADAM10 counter 30 | ADAM17 confirm 14
COc1ccc([C@H]2C[C@@H](n3cc(C4CC4)nn3)[C@H](O)CN2C(=O)c2cccs2)cc1	none
N#Cc1ccc[n+](CC(=O)c2ccc(Cl)cc2)c1	none
Cc1noc(C)c1S(=O)(=O)N(C)C[C@H]1Oc2c(NC(=O)C3CCCCC3)cccc2C(=O)N([C@H](C)CO)C[C@@H]1C	ADAM17 inh 10 | ADAM10 counter inactive | ADAM17 confirm inactive
Cn1c(=O)c2c(nc(NCC3CCCO3)n2C)n(C)c1=O (centres undefined)	none
